Experimental data as given in PubChem BioAssay.
Unmarked numbers belong to inactive results. Activity calls are given as the source filed them.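 How the source made its calls: active means growth inhibition above 50% at the single 2 µM test dose, taken to imply half-maximal potency below 2 µM; inactive means the rest.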

Test: antimalarial activity against Dd2 strain (AID 2302);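 further: 0% = DMSO untreated growth and 100% = chloroquine plus artemisinin killed control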
Conditions: P. falciparum Dd2 in RBCs, LDH growth readout, 72 h; at 2 µM; active compounds read high

| Structure (SMILES) | growth inhibition |
| --- | --- |
| Cc1cc(=O)[nH]c(/N=C(/N)NOCCCc2ccccc2)n1 | 4% |
| NCCC(=O)Nc1ccc(-c2cnc3[nH]cc(-c4ccc(C(=O)O)cc4)c3c2)cn1 | 67% (active) |
| Cc1nc(N)nc(N)c1-c1ccc(Br)c([N+](=O)[O-])c1 | 2% |
| O=[N+]([O-])c1ccccc1C=NNc1ccnc2cc(Cl)ccc12 | 89% (active) |
| Cc1cc(F)ccc1[C@H]1CNCCN1C(=O)N(C)C(C)(C)c1cc(C(F)(F)F)cc(C(F)(F)F)c1 | 100% (active) |
| CN1CCC(NCc2ccc(S(=O)(=O)Nc3ccc(Oc4cccc(Cl)c4)cc3)cc2)CC1 | 5% |
| Cc1cc(N[C@@H](Cc2ccccc2)C(=O)NCc2cccs2)nc(NCCc2ccc(F)cc2)n1 | 83% (active) |
| COc1ccc([N+](=O)[O-])cc1N(Cc1ccccc1-c1ccccc1)S(=O)(=O)c1ccc(C(F)(F)F)cc1 | 66% (active) |
| O=C(Nc1ccc(CCN2CCC(c3nc(COCC(F)(F)F)c(-c4ccccc4)o3)CC2)cc1)c1ccc(F)cc1 | 3% |
| CCCNCc1ccc(-c2ccc(CN(C(=O)c3nn(-c4ccccc4)nc3C)C3CCOCC3)cc2)nc1 | -6% |
| CN(C)CCOc1cc(NC(=O)Nc2ccc(-c3ccccc3)cc2)ccc1I | 45% |
| CN1CCN(Cc2cccc(-c3ccc4c(Nc5ccc(Oc6ccccc6)cc5)ccnc4c3)c2)CC1 | 100% (active) |
| CN1CCN(c2ccc3nccc(CCN4CCC(NCc5ccc6c(n5)NC(=O)CO6)CC4)c3n2)CC1 | 3% |
| CCCCCCN1CCCN(Cc2ccc(C(=O)Nc3ccc(C(C)C)cc3)cc2)CC1 | 50% (active) |
| CCOC(=O)c1c(C)n(-c2ccccc2)c2ccc(OC(=O)c3ccc(S(=O)(=O)N(CC)CC)cc3)cc12 | 63% (active) |
| CCCCNC(=O)[C@@H](NC(=O)c1ccc(O)c(-c2ccc(Cl)c(Cl)c2)c1)C(C)C | 98% (active) |
| O=C(Cn1c(CCc2cccc(F)c2F)cc(=O)c2cccnc21)N(CCCn1ccnc1)Cc1ccc(-c2ccc(C(F)(F)F)cc2)cc1 | 47% |
| CS(=O)(=O)n1c(CN2CCN(c3ncc(C(F)(F)F)cc3Cl)CC2)nc2ccccc21 | 59% (active) |

| Structure (SMILES) | growth inhibition |
| --- | --- |
| CCOc1cc(C(=O)NC2CCN(Cc3ccccc3)C2)ccc1-c1nc2ccc(Cl)cc2[nH]1 (stereo unspecified) | 60% (active) |
| OC(CNCc1ccccc1OCc1ccccc1)c1cc(Br)cs1 (stereo unspecified) | 88% (active) |
| Cc1nc2nc(N)nc(N)c2c(C)c1Cc1ccccc1 | 0% |
| Cc1cnc(CS(=O)c2nc3ccc(C(F)(F)F)cc3[nH]2)cc1OCc1ccccc1 (stereo unspecified) | 76% (active) |
| N#Cc1ccc(-c2ccc(C(=O)Nc3ccc4c(c3)CCN(C3CCC3)CC4)nc2)cn1 | 15% |
| C[C@@H](CC1CCCCC1)OC(=O)N(C)[C@H]1CCN(C#N)C1 | 62% (active) |
| O=C(Cc1cccc(Cl)c1)N1CCc2cc3nccc(N4CCN5CCC[C@H]5C4)c3cc21 | 4% |
| O=C(Nc1ccc(C(=O)N2CCN(CCN3CCN(c4cccc(C(F)(F)F)c4)CC3)CC2)cc1)c1cc(Cl)cc(Cl)c1 | 19% |
| COc1ccc(NC(=O)Nc2cccc(-c3ccncc3)c2)cc1N1CCN(C)CC1 | 57% (active) |
| O=C(/C=C/c1ccc(Cl)c(Cl)c1)NCCCCN1CCCN(C(=O)Nc2ccc(F)c(Cl)c2)CC1 | 2% |
| CS(=O)(=O)Nc1ccc2[nH]cc(C3CCN(CC(O)C4CCN(C(=O)/C=C/c5ccc(Cl)c(Cl)c5)CC4)CC3)c2c1 (stereo unspecified) | -10% |
| CCCCCC1c2[nH]c3ccccc3c2CCN1C(=O)OCc1ccccc1 (stereo unspecified) | 68% (active) |
| O=C(NCCCCN1CCC(c2c[nH]c3ccc(-c4ccccc4)cc23)CC1)c1ccc(-c2ccccc2)cc1 | 40% |
| O=C(NCc1ccc2c(c1)OCO2)c1nn(CCN2CCC(N3CCCC3)CC2)cc1-c1ccc(Cl)c(Cl)c1 | 17% |
| CN1CCN(CCCCCCNc2c3ccccc3nc3ccccc23)CC1 | -4% |
| CCN(CC)CCOC(=O)c1ccc(NC(=O)c2cn(-c3ccccc3)nc2-c2cccs2)cc1 | 59% (active) |
| CCN(CC)CCN(Cc1ccc(-c2ccc(C(F)(F)F)cc2)cc1)C(=O)CN1C(CCc2cccc(F)c2F)=NS(=O)(=O)c2ccccc21 | 49% |
| CCN(CC)CCOc1ccc(N(Cc2ccc(C(C)(C)C)cc2)C(=O)c2ccc(Cc3ccccc3)cc2)cc1OC | 73% (active) |
